Data reported in article PMC7862700, “An all-to-all approach to the identification of sequence-specific readers for epigenetic DNA modifications on cytosine”.

Legend:
Experiment in all cases: DAPPL (digital affinity profiling via proximity ligation, sequencing); 10 mM Tris-HCl pH 7.5, 50 mM NaCl, 1 mM DTT, 4% glycerol, room temperature, 30 min; GST-TFs on glutathione beads, 16-mer random dsDNA library, 0.1% formaldehyde crosslink after washing; high values mean tight binding
Conditions in all cases: protein: recombinant; tags: N-terminal GST; dsDNA, one strand shown
ERF = target: T1, ERF (Homo sapiens, UniProt P50548 1-548)
T1 sequence: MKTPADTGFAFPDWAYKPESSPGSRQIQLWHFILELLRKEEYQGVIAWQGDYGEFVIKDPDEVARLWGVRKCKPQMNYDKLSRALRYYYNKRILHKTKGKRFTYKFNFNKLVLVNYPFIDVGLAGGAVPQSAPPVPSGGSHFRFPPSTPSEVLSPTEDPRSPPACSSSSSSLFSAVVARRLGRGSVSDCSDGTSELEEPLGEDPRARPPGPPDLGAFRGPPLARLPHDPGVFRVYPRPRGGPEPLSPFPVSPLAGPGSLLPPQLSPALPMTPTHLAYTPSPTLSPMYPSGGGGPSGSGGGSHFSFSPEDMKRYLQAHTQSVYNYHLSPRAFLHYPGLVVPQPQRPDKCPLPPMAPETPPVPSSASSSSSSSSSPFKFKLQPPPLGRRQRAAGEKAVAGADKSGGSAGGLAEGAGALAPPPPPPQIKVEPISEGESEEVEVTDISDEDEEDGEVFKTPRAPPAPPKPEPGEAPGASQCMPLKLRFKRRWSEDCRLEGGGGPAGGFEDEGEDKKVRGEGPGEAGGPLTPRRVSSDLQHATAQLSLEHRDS
Method in brief: (§1)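 Beads coated with glutathione captured GST-fused human transcription factors that had been expressed in yeast, and the factors were then given DNA barcodes and pooled with a tag-only sample. The pools were incubated with 200 nmole of a random double-stranded 16-mer DNA library in Tris/NaCl/DTT/glycerol buffer for 30 min at room temperature, washed, crosslinked with 0.1% formaldehyde and proximity-ligated with BsaI/T4 ligase at 37 °C for 1 h. PCR amplification and Illumina NextSeq500 sequencing came last. Binding signal is each hexamer's read frequency for a factor divided by its frequency for the tag-only sample.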

ETV3L = target: T2, ETV3L (Homo sapiens, UniProt Q6ZN32 1-361)
T2 sequence: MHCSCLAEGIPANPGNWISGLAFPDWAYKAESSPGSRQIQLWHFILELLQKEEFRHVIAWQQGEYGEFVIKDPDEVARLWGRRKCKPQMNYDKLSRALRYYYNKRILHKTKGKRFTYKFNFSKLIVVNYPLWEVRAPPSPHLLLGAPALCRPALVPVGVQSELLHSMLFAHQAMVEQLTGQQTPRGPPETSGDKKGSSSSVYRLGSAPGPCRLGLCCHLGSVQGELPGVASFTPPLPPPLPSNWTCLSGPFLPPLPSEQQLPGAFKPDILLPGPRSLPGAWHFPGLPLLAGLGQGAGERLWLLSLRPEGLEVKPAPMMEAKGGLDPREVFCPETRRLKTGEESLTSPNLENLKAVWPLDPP
Method in brief: as §1

ETS2 = target: T3, ETS2 (Homo sapiens, UniProt P15036 1-469)
T3 sequence: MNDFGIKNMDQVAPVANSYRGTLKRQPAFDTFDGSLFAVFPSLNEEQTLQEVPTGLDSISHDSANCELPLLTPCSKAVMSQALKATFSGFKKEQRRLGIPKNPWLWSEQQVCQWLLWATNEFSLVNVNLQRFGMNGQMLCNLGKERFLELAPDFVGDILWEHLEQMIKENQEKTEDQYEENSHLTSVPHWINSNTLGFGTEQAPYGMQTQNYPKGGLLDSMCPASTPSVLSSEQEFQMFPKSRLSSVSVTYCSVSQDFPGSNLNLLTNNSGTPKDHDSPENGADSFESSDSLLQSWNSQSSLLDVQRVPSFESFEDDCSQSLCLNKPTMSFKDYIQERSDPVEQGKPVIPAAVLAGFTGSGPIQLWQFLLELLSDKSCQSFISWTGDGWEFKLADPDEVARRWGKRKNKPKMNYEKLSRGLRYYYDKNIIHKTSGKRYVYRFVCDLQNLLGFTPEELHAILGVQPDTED
Method in brief: as §1

SPDEF = target: T4, SPDEF (Homo sapiens, UniProt O95238 1-335)
T4 sequence: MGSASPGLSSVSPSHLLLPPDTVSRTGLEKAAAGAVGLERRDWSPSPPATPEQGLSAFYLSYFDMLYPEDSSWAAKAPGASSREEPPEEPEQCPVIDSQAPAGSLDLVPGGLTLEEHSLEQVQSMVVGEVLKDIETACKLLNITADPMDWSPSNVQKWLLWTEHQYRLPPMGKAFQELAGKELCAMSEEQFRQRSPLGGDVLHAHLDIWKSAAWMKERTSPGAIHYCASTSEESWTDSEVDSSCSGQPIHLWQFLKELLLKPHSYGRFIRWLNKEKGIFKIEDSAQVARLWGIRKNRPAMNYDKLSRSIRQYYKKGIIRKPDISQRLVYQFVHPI
Method in brief: as §1

ETV7 = target: T5, ETV7 (Homo sapiens, UniProt Q9Y603 1-341)
T5 sequence: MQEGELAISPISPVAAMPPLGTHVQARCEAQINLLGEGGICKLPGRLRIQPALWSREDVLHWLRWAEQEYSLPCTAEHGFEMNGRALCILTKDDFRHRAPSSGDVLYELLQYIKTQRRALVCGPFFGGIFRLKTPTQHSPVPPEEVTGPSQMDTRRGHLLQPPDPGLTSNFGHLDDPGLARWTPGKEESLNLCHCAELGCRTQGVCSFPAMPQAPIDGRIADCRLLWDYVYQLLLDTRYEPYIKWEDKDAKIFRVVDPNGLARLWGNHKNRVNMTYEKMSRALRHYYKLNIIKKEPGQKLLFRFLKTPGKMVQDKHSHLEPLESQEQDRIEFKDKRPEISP
Method in brief: as §1

ELF5 = target: T6, ELF5 (Homo sapiens, UniProt Q9UKW6-2 1-255)
T6 sequence: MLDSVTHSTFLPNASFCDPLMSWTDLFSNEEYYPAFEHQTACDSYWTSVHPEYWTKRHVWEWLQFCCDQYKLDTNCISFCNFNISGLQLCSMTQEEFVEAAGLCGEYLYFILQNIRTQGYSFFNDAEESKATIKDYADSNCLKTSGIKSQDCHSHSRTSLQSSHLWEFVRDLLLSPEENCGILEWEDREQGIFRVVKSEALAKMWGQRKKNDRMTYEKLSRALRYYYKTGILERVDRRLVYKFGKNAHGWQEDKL
Method in brief: as §1

ETV3 = target: T7, ETV3 (Homo sapiens, UniProt P41162-2 1-143)
T7 sequence: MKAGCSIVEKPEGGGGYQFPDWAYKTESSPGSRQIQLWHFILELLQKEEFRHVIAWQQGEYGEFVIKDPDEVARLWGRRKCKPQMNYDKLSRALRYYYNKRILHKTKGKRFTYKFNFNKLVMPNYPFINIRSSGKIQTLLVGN
Method in brief: as §1

ETV6 = ETV6 (Homo sapiens, UniProt P41212 1-452)
Sequence of ETV6 (P41212 whole entry): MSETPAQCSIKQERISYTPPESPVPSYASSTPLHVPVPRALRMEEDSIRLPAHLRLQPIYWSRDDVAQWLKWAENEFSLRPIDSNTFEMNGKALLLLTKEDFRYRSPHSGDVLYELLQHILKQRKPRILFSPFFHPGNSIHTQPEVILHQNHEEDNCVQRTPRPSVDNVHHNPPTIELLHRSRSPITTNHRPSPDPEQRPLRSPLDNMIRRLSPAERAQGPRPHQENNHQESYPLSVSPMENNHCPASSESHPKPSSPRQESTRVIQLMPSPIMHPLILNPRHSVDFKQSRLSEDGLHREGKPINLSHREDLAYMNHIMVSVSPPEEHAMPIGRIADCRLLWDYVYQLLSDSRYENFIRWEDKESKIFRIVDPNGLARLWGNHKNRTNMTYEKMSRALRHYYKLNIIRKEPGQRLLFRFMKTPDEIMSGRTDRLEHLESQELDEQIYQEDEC
Method in brief: as §1

Sequence	binding signal (ERF)	binding signal (ETV3L)	binding signal (ETS2)	binding signal (SPDEF)	binding signal (ETV7)	binding signal (ELF5)	binding signal (ETV3)	binding signal (ETV6)
CATCTT	1.26 fold enrichment (6-mer frequency, TF over GST control)	1.28 fold enrichment (6-mer frequency, TF over GST control)	1.23 fold enrichment (6-mer frequency, TF over GST control)	1.03 fold enrichment (6-mer frequency, TF over GST control)	1.25 fold enrichment (6-mer frequency, TF over GST control)	1.17 fold enrichment (6-mer frequency, TF over GST control)	1.18 fold enrichment (6-mer frequency, TF over GST control)	1.25 fold enrichment (6-mer frequency, TF over GST control)
GTACTT	1.64 fold enrichment (6-mer frequency, TF over GST control)	1.87 fold enrichment (6-mer frequency, TF over GST control)	2.02 fold enrichment (6-mer frequency, TF over GST control)	2.57 fold enrichment (6-mer frequency, TF over GST control)	2.11 fold enrichment (6-mer frequency, TF over GST control)	2.51 fold enrichment (6-mer frequency, TF over GST control)	1.97 fold enrichment (6-mer frequency, TF over GST control)	2.47 fold enrichment (6-mer frequency, TF over GST control)
TACCAT	1.22 fold enrichment (6-mer frequency, TF over GST control)	1.25 fold enrichment (6-mer frequency, TF over GST control)	1.22 fold enrichment (6-mer frequency, TF over GST control)	1.16 fold enrichment (6-mer frequency, TF over GST control)	1.16 fold enrichment (6-mer frequency, TF over GST control)	1.14 fold enrichment (6-mer frequency, TF over GST control)	1.17 fold enrichment (6-mer frequency, TF over GST control)	1.17 fold enrichment (6-mer frequency, TF over GST control)
CCAATC	1.03 fold enrichment (6-mer frequency, TF over GST control)	1.19 fold enrichment (6-mer frequency, TF over GST control)	1.19 fold enrichment (6-mer frequency, TF over GST control)	1.16 fold enrichment (6-mer frequency, TF over GST control)	1.23 fold enrichment (6-mer frequency, TF over GST control)	1.16 fold enrichment (6-mer frequency, TF over GST control)	1.15 fold enrichment (6-mer frequency, TF over GST control)	1.15 fold enrichment (6-mer frequency, TF over GST control)
CCTTGC	1.43 fold enrichment (6-mer frequency, TF over GST control)	1.42 fold enrichment (6-mer frequency, TF over GST control)	1.22 fold enrichment (6-mer frequency, TF over GST control)	1.34 fold enrichment (6-mer frequency, TF over GST control)	1.41 fold enrichment (6-mer frequency, TF over GST control)	1.28 fold enrichment (6-mer frequency, TF over GST control)	1.35 fold enrichment (6-mer frequency, TF over GST control)	1.21 fold enrichment (6-mer frequency, TF over GST control)
CTCCGG	1.56 fold enrichment (6-mer frequency, TF over GST control)	1.61 fold enrichment (6-mer frequency, TF over GST control)	1.6 fold enrichment (6-mer frequency, TF over GST control)	1.89 fold enrichment (6-mer frequency, TF over GST control)	1.32 fold enrichment (6-mer frequency, TF over GST control)	1.58 fold enrichment (6-mer frequency, TF over GST control)	1.62 fold enrichment (6-mer frequency, TF over GST control)	1.56 fold enrichment (6-mer frequency, TF over GST control)
CTGAAC	1.33 fold enrichment (6-mer frequency, TF over GST control)	1.3 fold enrichment (6-mer frequency, TF over GST control)	1.32 fold enrichment (6-mer frequency, TF over GST control)	1.47 fold enrichment (6-mer frequency, TF over GST control)	1.21 fold enrichment (6-mer frequency, TF over GST control)	1.41 fold enrichment (6-mer frequency, TF over GST control)	1.47 fold enrichment (6-mer frequency, TF over GST control)	1.29 fold enrichment (6-mer frequency, TF over GST control)
